Measured values: PubChem BioAssay (EPA / NIEHS)
Several values for one entry are separate records, joined by “and”; a condition that tells them apart may be missing. Identical values can stand only once. Records with an inconclusive call do not appear. Some compounds were tested as several samples or in several runs, with calls that do not always agree. Activity calls are given as the source filed them. The calls were made as follows, unless noted: active = hit-call score of the fitted dose curve at least 0.9, where 1 is the maximum; inconclusive = response in the unintended direction; inactive = score below 0.9.

How the values were obtained:
[1] = ATG_XTT_Cytotoxicity: Cytotoxicity Assessment in the Attagene TRANS-FACTORIAL HepG2 Assay (AID 2283584)
Procedure, shortened: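 24 h chemical exposure of reporter-transfected HepG2; XTT signal loss vs DMSO indicates cytotoxicity.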

[2] = read-out: UDP glucuronosyltransferase (UGT1A1), UGT1A1 (gene 54658); assay: LTEA_HepaRG_UGT1A1: Life Technologies and Expression Analysis (LTEA) Assay for UDP glucuronosyltransferase (UGT1A1) using HepaRG (AID 2283538; active = hit-call score of the fitted dose curve at least 0.9, where 1 is the maximum; inactive = score below 0.9); settings: mRNA level, 48 h; actives raise or lower the signal
Procedure, shortened: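 Human liver HepaRG cultures receive test chemical for 48 h, up to 100 uM in 0.5% DMSO, with phenobarbital induction controls. UGT1A1 mRNA is measured by qRT-PCR and normalized to ACTB, GAPDH and POLR2A.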

[3] = read-out: UDP glucuronosyltransferase (UGT1A6), UGT1A6 (gene 54578); assay: LTEA_HepaRG_UGT1A6: Life Technologies and Expression Analysis (LTEA) Assay for UDP glucuronosyltransferase (UGT1A6) using HepaRG (AID 2283539; active = hit-call score of the fitted dose curve at least 0.9, where 1 is the maximum; inactive = score below 0.9); settings: mRNA level, 48 h; actives raise or lower the signal
Procedure, shortened: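 Measures mRNA change in HepaRG hepatic cells exposed 48 h to chemicals (eight-point, maximum 100 uM, 0.5% DMSO vehicle) in serum-free induction medium. Expression normalized to endogenous controls; DMSO served as negative control and baseline.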

[4] = read-out: X-box binding protein 1 (XBP1), XBP1 (gene 7494); assay: LTEA_HepaRG_XBP1: Life Technologies and Expression Analysis (LTEA) Assay for X-box binding protein 1 (XBP1) using HepaRG (AID 2283540; active = hit-call score of the fitted dose curve at least 0.9, where 1 is the maximum; inactive = score below 0.9); settings: mRNA level, 48 h; actives raise or lower the signal
Procedure, shortened: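 Eight concentrations (half-log, highest 100 uM, 0.5% DMSO) tested in duplicate on HepaRG cells over 48 h in serum-free induction medium; qRT-PCR of XBP1 normalised to ACTB, GAPDH, POLR2A.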

[5] = LTEA_HepaRG_LDH_cytotoxicity: Cytotoxicity Assessment in the Life Technologies and Expression Analysis (LTEA) Assay (AID 2283563)
Procedure, shortened: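 Spent-medium LDH after 48 h chemical exposure of HepaRG cells in serum-free induction medium; eight concentrations, half-log dilutions from 100 uM, duplicate wells, fitted upward relative to 0.5% DMSO.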

[6] = TOX21_p53_BLA_p2_viability: Viability Assessment in the Tox21 HCT-116 p53 Agonism Beta-lactamase Assay, Phase 2 (AID 2283591);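 also: compound exposure lasted 16 h at 37 °C; actives lower the ATP signal meaning cytotoxicity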
Procedure, shortened: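 Cytotoxicity readout: CellTiter-Glo ATP luminescence, 30 min at room temperature, after the beta-lactamase read. Cells were HCT116 exposed 16 h at 37C to compounds pin-transferred at 217-fold dilution from DMSO stocks.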

[7] = target: Cellular tumor antigen p53 (Homo sapiens) (UniProt P04637); assay: TOX21_p53_BLA_p2_ratio: Tox21 HCT-116 p53 Agonism Beta-lactamase Assay, Ratio, Phase 2 (AID 2283592)
Sequence of Cellular tumor antigen p53 (Homo sapiens) (P04637 whole entry, looked up): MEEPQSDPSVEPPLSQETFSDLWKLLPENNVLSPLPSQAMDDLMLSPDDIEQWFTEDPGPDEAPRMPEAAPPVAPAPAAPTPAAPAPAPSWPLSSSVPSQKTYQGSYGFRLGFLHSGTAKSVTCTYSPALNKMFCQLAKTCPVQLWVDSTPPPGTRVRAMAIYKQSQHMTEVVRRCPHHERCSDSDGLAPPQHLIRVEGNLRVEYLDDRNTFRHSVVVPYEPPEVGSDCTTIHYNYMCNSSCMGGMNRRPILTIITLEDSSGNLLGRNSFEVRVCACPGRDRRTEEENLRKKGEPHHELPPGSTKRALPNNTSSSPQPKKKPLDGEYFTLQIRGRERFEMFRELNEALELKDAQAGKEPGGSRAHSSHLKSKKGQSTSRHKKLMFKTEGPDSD
Procedure, shortened: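 Human colon HCT116 cells with an inducible p53 beta-lactamase reporter are exposed to test chemicals for 16 h at 37C. Reporter induction is read as the 460/530 nm emission ratio after CCF4-AM loading, normalized to DMSO.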

[8] = TOX21_p53_BLA_p3_viability: Viability Assessment in the Tox21 HCT-116 p53 Agonism Beta-lactamase Assay, Phase 3 (AID 2283593);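 also: cells exposed to compound for 16 h before reading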
Procedure, shortened: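 Cellular ATP was quantified by CellTiter-Glo luminescence, read after 30 min at room temperature. Beforehand, HCT116 cells (4000/well) received compound 5 h post-seeding, 217-fold diluted from DMSO, then incubated 16 h at 37C.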

[9] = target: Cellular tumor antigen p53 (Homo sapiens) (UniProt P04637); assay: TOX21_p53_BLA_p3_ratio: Tox21 HCT-116 p53 Agonism Beta-lactamase Assay, Ratio, Phase 3 (AID 2283596)
Procedure, shortened: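 HCT116 p53-bla cells (4000/well) given compound in DMSO (217-fold dilution) after 5 h, incubated 16 h at 37C. CCF4-AM substrate 2 h at room temperature; 460/530 nm emission ratio, gain fitted against DMSO.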

[10] = TOX21_p53_BLA_p4_viability: Viability Assessment in the Tox21 HCT-116 p53 Agonism Beta-lactamase Assay, Phase 4 (AID 2283597);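 also: hits lower the luminescence signal meaning cytotoxicity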
Procedure, shortened: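 Luminescent ATP readout (CellTiter-Glo, 30 min, room temperature) in the same wells as the p53 bla ratio. HCT116 cells were treated for 16 h at 37C with DMSO-dissolved compounds.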

## CC(=N[Si](C)(C)C)O[Si](C)(C)C
[1]
  outcome: inactive

## O=c1cc[nH]cc1
[1]
  outcome: inactive

## CCCCCCCCCCCCOC(C)=O
[1]
  outcome: inactive

## C1CCCNCC1
[1]
  outcome: inactive

## CC(=O)OCC=C(C)CCC=C(C)CCC=C(C)C
[1]
  outcome: inactive

## COC(=O)c1ccc(C(=O)OC)cc1
[2]
  outcome: inactive
[3]
  outcome: inactive
[4]
  outcome: inactive
[5]
  outcome: inactive
[1]
  outcome: inactive
[6]
  outcome: inactive
[7]
  outcome: inactive
[8]
  outcome: inactive
[9]
  outcome: inactive
[10]
  outcome: inactive

## CCC(C)C1CCCCC1=O (stereo unspecified)
[1]
  outcome: inactive

## CCCCOCC(C)OCC(C)O (stereo unspecified)
[1]
  outcome: inactive

## CCC(=O)OCC=Cc1ccccc1
[1]
  outcome: inactive

## O=C1CCC(=O)N1
[1]
  outcome: inactive

## C=C(C)C(=O)OCCOCCOC(=O)C(=C)C
[1]
  outcome: inactive

## Cc1ccccc1S
[1]
  outcome: inactive

## CC=CC(=O)C1=C(C)C=CCC1(C)C
[1]
  outcome: inactive

## CCCCOCCOCCO
[2]
  AC50: 50 µM (active)
[3]
  outcome: inactive
[4]
  outcome: inactive
[5]
  outcome: inactive
[1]
  outcome: inactive
[7]
  outcome: inactive
[8]
  outcome: inactive
[9]
  outcome: inactive

## c1ccc(Sc2ccccc2)cc1
[1]
  outcome: inactive

## CCCC1CCOC(C)S1 (stereo unspecified)
[1]
  outcome: inactive

## CC(C)N(c1ccccc1)C(C)C
[1]
  outcome: inactive

## Cc1cccc(C)c1
[1]
  outcome: inactive

## O=C1OCc2ccccc21
[1]
  outcome: inactive

## C=C(C)C(N)=O
[2]
  outcome: inactive
[3]
  outcome: inactive
[4]
  outcome: inactive
[5]
  outcome: inactive
[1]
  outcome: inactive
[6]
  outcome: inactive
[7]
  outcome: inactive
[8]
  outcome: inactive
[9]
  outcome: inactive
[10]
  outcome: inactive

## CC(O)CN (stereo unspecified)
[1]
  outcome: inactive

## C[C@]12CC[C@@H]3c4ccc(O)cc4CC[C@H]3[C@@H]1CC[C@@H]2O
[2]
  AC50: 10.3 µM (active)
[3]
  outcome: inactive
[4]
  outcome: inactive
[5]
  outcome: inactive
[1]
  outcome: inactive
[6]
  outcome: inactive
[8]
  outcome: inactive
[9]
  AC50: 32 µM (active) and 34.9 µM (active)
  outcome: inactive
[10]
  outcome: inactive
